Reference: PubChem BioAssay AID1345083 (National Center for Advancing Translational Sciences (NCATS), 2018)
Out of some 94,000 compounds screened, about 6,200 (6.6%) were called active. Entries that show only a call come without a potency. About 31% were inconclusive and are not listed. Calls follow the shape of the dose curve; as a rule, active = well fitted inhibition curve with a large enough effect; inconclusive = small, poorly fitted or top-dose-only effect; inactive = flat fitted curve, though single readings scatter. Many of the other results were omitted from the sample, so actives are more common in it than they were.

assay: Cytotoxic Profiling in HEK 293 Cell Line of Diverse Libraries Using Quantitative High-Throughput Screening; details: HEK 293 viability, ATP luminescence (CellTiter-Glo), 48-72 h; series mostly up to 115 µM; also: nearly all actives have a fitted effect of over 60% in size
Procedure, shortened: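 250 HEK 293 cells/well; compound by pintool; incubated 48 or 72 hr at 37 degree Celsius; CellTiter-Glo added, 10 min RT, luminescence imaged.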
Potency is read from the fitted curve at half-maximal effect.

Structure (SMILES) | Potency
CC(C)Nc1ncc(C(=O)NC2CCCN(CCc3ccccc3)C2)cn1 (centres undefined) | inactive
CN(Cc1csc(-c2ccccc2)n1)c1cc(C2CC(O)C2)nc(N)n1 (centres undefined) | 25.1 µM (active)
O=C(O)C[C@@H]1CCN(C(=O)C2CCCCC2)C[C@@H]1CCN1CCN(c2ccccc2)CC1 | inactive
CCCc1sc(NC(=O)C[C@H]2NC(=O)c3ccccc3NC2=O)nc1C(=O)OC | inactive
O=C(NC1CCc2nnc(C3CC3)n2CC1)c1ccco1 (centres undefined) | inactive
COC(=O)[C@@H]1C[C@@H](NC(=O)c2ccc(-c3nnn(C)n3)cc2)CN1C | inactive
O=C(O)C[C@@H]1CCN(C(=O)c2ccc(C(F)(F)F)cc2)C[C@@H]1CCN1CCN(c2ccc(F)cc2)CC1 | inactive
COc1ccccc1N1CCN([C@@H]2[C@H](O)[C@H](CO)O[C@@H]2CNC(=O)c2ccc(F)c(Cl)c2)CC1 | inactive
O=C(NC1CCCCC1)C1CN(S(=O)(=O)c2cccc(Cl)c2)CC12CCOCC2 (centres undefined) | inactive
COc1ccccc1Nc1ccnc(N2CCC(NC(=O)NC(C)C)CC2)n1 | inactive
O=C1CC(c2ccccc2)N(C(=O)CNC(=O)c2cnccn2)CCCCCCN1 (centres undefined) | inactive
COC(=O)[C@H](CC1CCCCC1)NC(=O)[C@@H]1CN(C(=O)c2ccc(N(C)C)cc2)CCN1C(C)=O | inactive
O=C(C1CCC1)N1CCC(Oc2cccnc2)C1 (centres undefined) | inactive
Cc1ccccc1S(=O)(=O)N1CCN(C(=O)N2CC3CC(C2)[C@H]2CCCC(=O)N2C3)CC1 (some centres undefined) | inactive
O=C(CCc1ccc2c(c1)CNCCO2)NCC1CC1 | inactive
CC(C)(C)n1nnnc1C1CC2(CCOCC2)C(=O)N1Cc1cccc(F)c1 (centres undefined) | inactive
CC(=O)N1CCC(Oc2ccc(Cl)cc2C(=O)N2CCN(CC3CC3)CC2)CC1 | inactive
Cc1nn(-c2ccccc2)c2c1C(C)N(C1CCCN(C(=O)c3ccccn3)C1)C2=O (centres undefined) | inactive
COc1ccccc1-n1c(=O)c(C(=O)N2CCN(Cc3ccccc3)CC2)nc2cccnc21 | inactive
CO[C@H]1CN(C(C)C)[C@H]1C1CCN(C(=O)NCCc2ccccc2)CC1 | inactive
Cc1noc(C)c1-c1cc(-c2ccccc2Oc2ccccc2)cn2cncc12 | 79.4 µM (active)
Cn1cc(CN2CC[C@H](c3nnc(-c4cccnc4)o3)C2)c2ccccc21 | inactive
COc1ccc(NC(=O)N2C[C@@H](F)C[C@H]2C(=O)N2CCCCC2)c(C)c1 | inactive
O=C([C@@H]1C[C@H](F)CN1C(=O)Nc1ccccc1)N1CCCCC1 | inactive

Structure (SMILES) | Potency
COCCNC(=O)[C@@H]1C[C@H](Oc2ccccc2)CN1C(=O)C1(c2ccccc2)CC1 | inactive
CN(C)C[C@@H]1CN(Cc2ccccn2)C[C@H]1NC(=O)c1cc(Cl)ccc1F | 44.7 µM (active)
O=C1CCN(Cc2ccc(C(F)(F)F)cc2)CCCOCCN1 | inactive
COC[C@@H]1CN(C(=O)Cn2cc(C)cn2)C[C@H]1c1ccccn1 | inactive
Cc1ccc(C(=O)N2CCC(CCC(=O)N3CCc4ccccc4C3)CC2)cc1 | 44.7 µM (active)
O=C(NCC1CC1)c1cn(C2CN(C(=O)NCCc3ccccc3)C2)nn1 | inactive
Cc1nnc2n1C(C)CN(C(=O)CCCc1nc(-c3ccncc3)no1)C2 (centres undefined) | inactive
CN1CCC(N2CC[C@H](c3nc4ccccc4s3)C2)CC1 | 31.6 µM (active)
O=C(NCC(=O)N1CCC(c2ccccc2)CC1)c1ccc(-c2cccc(C(F)(F)F)c2)cc1 | inactive
CC1(C(=O)O)CCN(C(=O)C2CCCC2)CC1 | inactive
O=C(c1ccncc1)N1CCN(c2ccc(Cl)nn2)C(=O)C1 | inactive
CNC(=O)c1cc(C2CC2)nc2onc(C3CCCN(C(=O)C4CC4)C3)c12 (centres undefined) | inactive
c1cc(CN2CCOC[C@H]2c2ncc(-c3ccncc3)[nH]2)ccn1 | inactive
CCOC(=O)[C@@H]1[C@@H](OC)C(=O)N(Cc2ccccc2)C12CCN(C(=O)c1ccc(F)cc1)CC2 | inactive
COCc1cc(=O)n(CC(=O)Nc2ccc(C)cc2)c(N2CCOCC2)n1 | inactive
CC(=O)N1CCC(Cc2ccc(C(=O)NC3CC3)cc2)CC1 | inactive
COc1ccccc1C(=O)N1CCCN(c2ccc3nnc(C)n3n2)CC1 | inactive
COCc1nnc2n1CCC(NC(=O)CCc1c(C)nn(C)c1C)CC2 (centres undefined) | inactive
CC1=NOC2(CCN(Cc3ccncc3)CC2)C1 | inactive
COc1cccc(CN2CCOC3CCN(C(=O)c4cccnc4)CC3C2=O)c1 (centres undefined) | inactive
COCCN(C)Cc1ccc(CC2CCN(C(=O)C3(c4ccc(OC)cc4)CC3)CC2)cc1 | 39.8 µM (active)
CC(C)N1Cc2cc(C(=O)O)sc2C1 | inactive
Cc1nc(CC(=O)N2C[C@@H](CN3CCCCCC3)[C@@H](CO)C2)cs1 | inactive
COc1ccccc1CN1CCc2nc(C3CC3)nc(-c3ccc(O)cc3)c2CC1 | 44.7 µM (active)

Structure (SMILES) | Potency
COc1ccc(NC(=O)N[C@@H]2C=C[C@@H](c3c(C)nn(-c4ccc(C(C)(C)C)cc4)c3C)C2)cc1 | 31.6 µM (active)
Cc1ccc(C2Cn3cnc(C(=O)N4CCC(C(=O)NCc5cccc(Cl)c5)CC4)c3CO2)cc1 (centres undefined) | inactive
NC(=O)CCNC(=O)C1=C[C@@H](NC(=O)Nc2ccccc2Br)[C@@H](O)[C@H](O)C1 | inactive
COc1ccccc1N1CCN(C(=O)Cn2c(N3CCc4ccccc4C3)nc(C)cc2=O)CC1 | 35.5 µM (active)
O=C(C1CCN([S+](=O)([O-])c2cccc(C(F)(F)F)c2)CC1)N1CCC(N2CCCC2=O)CC1 | inactive
Cc1nn(-c2ccccc2)c2c1C(C(C)C)N(C1CCN(C(=O)c3ccc(Cl)nc3)CC1)C2=O (centres undefined) | inactive
COCC1CN(C2CCC2)CC12CCN(C(=O)C1CCN(C(C)=O)CC1)CC2 (centres undefined) | inactive
COc1ccc(C(=O)N2CCOC3(CCN(C(=O)CN)CC3)C2)cc1 | inactive
Cc1cccc(C(=O)N2CCC(CC(=O)NCc3ccccc3)C2)c1 (centres undefined) | inactive
Cc1ccc(-c2ccc3nnc(CNC(=O)c4cccnc4)n3n2)cc1C | inactive
CCOCCOC1CCN(C(=O)NCc2ccc(C)cc2)CC1 | inactive
COCc1nc(C2CCN(C(=O)c3ccn[nH]3)C2)no1 (centres undefined) | inactive
CC(C)(C)c1ccnc(N[C@H]2CO[C@H]3[C@@H]2OC[C@H]3OC(=O)Nc2cccc(C(F)(F)F)c2)n1 | 39.8 µM (active)
Cc1cc(Cl)ccc1-c1ccc(CN)cc1 | 31.6 µM (active)
COc1cccc(CC(=O)NC2CCN(c3cn[nH]c(=O)c3)CC2)c1 | inactive
CCc1cccc(NC(=O)C2(C)CCCCC(=O)N2)c1 (centres undefined) | inactive
OCc1ccc(-c2cc(-c3cccnc3)c3cncn3c2)cc1 | inactive
c1cc2c(cc1-c1n[nH]c(C3CCOCC3)n1)OCO2 | inactive
CC(C)n1c(C2CCN(C(=O)Cc3cccc(F)c3)CC2)nn(C)c1=O | inactive
COc1ccccc1Nc1cnc2ccc(-c3ccc(OC)c(OC)c3)nn12 | 11.2 µM (active)
O=C(NC[C@H]1Cn2c(-c3ccc(F)cc3)cnc2CO1)C1CC1 | inactive
CN1CCN(C(=O)c2nc3sccn3c2-c2ccc(F)cc2)CC1 | inactive
Cc1nc(C)c(C(=O)N2CCCN(S(=O)(=O)c3ccccc3)CCC(=O)NCC2)s1 | inactive
O=C(c1ccc(F)cc1)N1CCC(N2CC3CC(C2)[C@H]2CCCC(=O)N2C3)CC1 (some centres undefined) | inactive

Structure (SMILES) | Potency
CN1C(=O)c2cccn2CC1C(=O)NC1CCN(Cc2ccccc2)CC1 (centres undefined) | inactive
O=C1CC(c2ccccc2)N(Cc2ccncc2)CCCN(C(=O)COc2ccccc2)CCN1 (centres undefined) | inactive
O=C(c1cccnc1)N1C[C@@H](F)[C@@H](OCc2nc3ccc(C(F)(F)F)cc3[nH]2)C1 | inactive
Cc1nn(CCC#N)c(C)c1[C@@H]1C=C[C@@H](NS(=O)(=O)c2ccccc2)C1 | inactive
O=C(c1ccccc1)N1CCC2(CC(c3cccnc3)=NO2)C1 (centres undefined) | inactive
COc1ccccc1C(=O)N1CCN(c2cc(C(F)(F)F)ncn2)CC1 | inactive
O=C1CCCCC(CNC(=O)c2cccc(F)c2)N1 (centres undefined) | inactive
Cc1nn(-c2ccc(C(C)C)cc2)c(C)c1[C@@H]1C=C[C@@H](NC(=S)NCC(C)C)C1 | 25.1 µM (active)
Cc1ccc(S(=O)(=O)N(C)Cc2ccccc2C(F)(F)F)cc1 | 70.8 µM (active)
COc1cc(NC(=O)C2Cn3cccc3C(=O)N2)cc(OC)c1 (centres undefined) | inactive
C#CCN[C@@H]1C[C@@H]2c3[nH]c4ccccc4c3C[C@@H](C(=O)OC)N2[C@H](c2ccc(F)cc2)C1 | 31.6 µM (active)
CC(C)S(=O)(=O)N1CCC(OCc2noc(C3CCCO3)n2)CC1 (centres undefined) | inactive
COc1ccc(-c2nnc3n2CCN([S+](C)(=O)[O-])C3)cc1 | inactive
CNC(=O)c1cc[nH]c1C1CCCN(C(=O)c2noc(C)c2Cn2cccn2)C1 (centres undefined) | inactive
COc1ccc(S(=O)(=O)N2CCc3c(C(=O)NCCc4ccccn4)cccc32)cc1 | 44.7 µM (active)
O=C(NCC1CC1)c1cn(C2CN(C(=O)Nc3ccccc3)C2)nn1 | inactive
COc1ccccc1-c1nnc2ccc(C(=O)NC3CC3)cn12 | inactive
O=C(CCC1CCCC1)N1CCN2CCS(=O)(=O)N(C3CC3)C(=O)C2C1 (centres undefined) | inactive
COc1ccc(-c2cc(N3CCN(C(=O)c4ccncc4)CC3)n[nH]2)cc1 | inactive
O=C1OCCN1C1CCN(S(=O)(=O)c2ccccc2)CC1 | inactive
COc1ccc(N2CC(c3noc(-c4ccc(C(C)(C)C)cc4)n3)CC2=O)cc1 (centres undefined) | 44.7 µM (active)
CN(C)C[C@@H]1CN(S(C)(=O)=O)C[C@H]1NC(=O)c1ccc(C#N)cc1 | inactive
